Measurements taken from PubChem BioAssay (NCI).
About 83,000 compounds went through this panel and 20% of them were active in at least one assay; those are over-represented in the sample as a whole.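 Assay: single dose, 48 h. Readout: percent growth (0 = no net growth; negative = cell death). Active: <10.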 A number with no mark means an inactive call. Active and inactive are the calls of the source.

Legend:
Assay in all cases: NCI-60 one-dose screen, 48 h (100 = growth as untreated, 0 = no growth, -100 = all killed)
Settings in all cases: 10 µM unless noted
DU-145 prostate = tested on: DU-145 prostate
K-562 leukemia = tested on: K-562 leukemia
MALME-3M melanoma = tested on: MALME-3M melanoma
MDA-MB-231 breast = tested on: MDA-MB-231 breast
RXF 393 renal = tested on: RXF 393 renal
SF-268 CNS = tested on: SF-268 CNS
SF-295 CNS = tested on: SF-295 CNS
SF-539 CNS = tested on: SF-539 CNS
UACC-257 melanoma = tested on: UACC-257 melanoma
M14 melanoma = tested on: M14 melanoma

SMILES | growth (DU-145 prostate) | growth (K-562 leukemia) | growth (MALME-3M melanoma) | growth (MDA-MB-231 breast) | growth (RXF 393 renal) | growth (SF-268 CNS) | growth (SF-295 CNS) | growth (SF-539 CNS) | growth (UACC-257 melanoma) | growth (M14 melanoma)
O=C(c1ccccc1)c1ccc2nc(-c3ccc(F)cc3)[nH]c2c1 | 74.9% | 20.9% | 73% | 42.2% | 49.2% | 47.7% | 97.1% | 50.6% | 68.5% | 54.4%
O=C(COc1ccc(NC(=O)Nc2ccc(Cl)c(Cl)c2)cc1)N=Nc1c(O)[nH]c2ccc(Cl)cc12 | -31.3% (active) | 4.71% (active) | -76.6% (active) | -66.5% (active) | -53% (active) | -12.3% (active) | -61% (active) | -90.2% (active) | -72.2% (active) | -71.2% (active)
COc1cccc(/C=C/c2nc3ccccc3c(=O)n2CC(=O)Nc2ccc(Cl)cc2)c1 | 68.9% | 84.6% | 67.3% | 27.9% | 83.5% | 82.3% | 61.2% | 52.7% | 92.3% | 76.3%
COc1ccc2[nH]cc(-c3cc(N)n4nc(-c5cn(C)c6ccccc56)cc4n3)c2c1 | -64.7% (active) | 4.69% (active) | -75.5% (active) | -44.8% (active) | -83.9% (active) | -11.7% (active) | -81% (active) | -82% (active) | -86.2% (active) | -91.1% (active)
Nc1nc(C(F)(F)F)cs1 | 109% | 99.9% | 103% | 117% | 112% | 99.3% | 103% | 106% | 104% | 108%
CCCCCCCS(=O)(=O)N1CCCC(C(=O)Nc2nc3ccc(NC(=O)c4ccc(F)c(OC)c4F)cc3s2)C1 (stereo not given) | 63.5% | 61.8% | 35.4% | 14.7% | -48.1% (active) | 63.1% | 48.7% | 25.8% | 69% | 72.5%
O=C(Cn1c2c(sc1=O)[C@H]1[C@@H](O)[C@@H](O)[C@H](O)[C@@H]1CS2)N1CCOCC1 | 112% | 106% | 98.8% | 106% | 117% | 97.7% | 105% | 96.8% | 110% | 112%
CC(=O)Nc1ccc(-n2cnc3ccc(-c4ccc(O)cc4)cc32)cc1 | 44.7% | 56.6% | 50.3% | 70.4% | 10.9% | 36.3% | 56% | 34.2% | 67.3% | 48.7%
Cn1cc(-c2cc3nc(-c4cn(C)c5ncc(Br)cc45)cc(N)n3n2)c2cc(Cl)ccc21 | -58.3% (active) | -29.2% (active) | -91.9% (active) | -85.5% (active) | -64.4% (active) | 20.1% | -72.5% (active) | -96.9% (active) | -82.7% (active) | -86.8% (active)
CC(=O)Oc1ccc(/C=C/C(=O)N[C@@H](Cc2ccccc2)C(O)C(=O)NCc2ccccc2)cc1OC(C)=O (stereo not given in full) | 90.5% | 77.1% | 87.4% | 72.7% | 104% | 68% | 100% | 71.2% | 90.8% | 85.3%
COc1c(F)ccc(C(=O)Nc2ccc3nc(NC(=O)C4CCCN(S(=O)(=O)C5CC5)C4)sc3c2)c1F (stereo not given) | 66.8% | 20.5% | 43.5% | 46.7% | -4.35% (active) | 76.2% | 18.1% | 37.6% | 20.9% | 50.3%
CN(C)CCCNC(=O)c1cc(NC(=O)c2cc(NC(=O)c3ccc(C#Cc4ccccc4)cc3)cn2C)cn1C | 18.2% | -54.9% (active) | -95.8% (active) | -68.8% (active) | -37.7% (active) | 18.1% | -91.8% (active) | -84.1% (active) | 43.8% | -79.8% (active)
COC(=O)C[C@](O)(CCCC(C)(C)O)C(=O)O[C@H]1C(OC)=C[C@@]23CCCN2CCc2cc4c(cc2[C@@H]13)OCO4 | -11.7% (active) | 4.68% (active) | -43.8% (active) | -20.4% (active) | -31.8% (active) | -6.53% (active) | -22.8% (active) | -50.8% (active) | -28.2% (active) | -71.4% (active)
C=C1CCC2C3(C)COC(c4ccccc4)OC3CCC2(C)C1CC(NCc1ccccc1)C1=CCOC1=O (stereo not given) | 98.7% | 58.8% | 92.4% | 71.5% | 78.5% | 82.4% | 72% | 89.2% | 71.7% | 76%
COc1ccc(/C=C/c2nc3ccccc3c(=O)n2CC(=O)Nc2ccc(Cl)cc2)cc1 | 65.9% | 66.6% | 76.3% | 48.8% | 48.5% | 61.4% | 53% | -13% (active) | 92.3% | 77.8%
COc1cc2oc(-c3cccc(C(=O)Nc4ccc(Cl)cc4)c3)cc(=O)c2c(OCC(=O)N[C@@H](Cc2ccccc2)C(=O)O)c1OC | 111% | 96.5% | 107% | 96.1% | 111% | 110% | 111% | 99.3% | 104% | 109%
C#CCOc1cc(N(CC)CC)ccc1C(C(=O)NC(C)(C)C)N(C(=O)C1CCc2cc(F)ccc2O1)c1ccc(F)c(Cl)c1 (stereo not given) | 78.9% | 35.7% | 81.7% | 55.5% | 59.3% | 49.8% | 72.8% | 77.9% | 58.2% | 63.3%
NS(=O)(=O)c1ccc(NNC(=O)CCC(=O)c2ccccc2)cc1 | 114% | 71.6% | 107% | 99.3% | 119% | 95.8% | 99.4% | 103% | 103% | 104%
C#CCOc1cc(N(CC)CC)ccc1C(C(=O)NC(C)(C)C)N(C(=O)C1CCc2cc(F)ccc2O1)c1ccc(Br)cc1 (stereo not given) | 97.1% | 41.1% | 92.6% | 61.6% | 103% | 92.8% | 96.4% | 81.1% | 87.8% | 68.3%
COc1ccc2c(c1)c(-c1cc3nc(-c4cn(C)c5ncccc45)cc(N)n3n1)cn2C | -27.2% (active) | -31.2% (active) | -95.3% (active) | -82.8% (active) | -77.3% (active) | 11.9% | -79.4% (active) | -95.8% (active) | -78.7% (active) | -84.3% (active)
O=C(Cn1nc(-c2ccccc2)ccc1=O)N/N=C/c1ccc(N2CCOCC2)cc1 | 101% | 88.9% | 90.1% | 104% | 111% | 98.2% | 88.8% | 90.5% | 99.2% | 102%
CCN(CC)c1ccc(/C=N/Nc2nc(-c3ccc(C)cc3)cs2)c(O)c1 | 97.6% | 62.1% | 105% | 99.6% | 87.1% | 105% | 93.6% | 106% | 95.2% | 99.7%
O=C(COc1ccc(NC(=O)Nc2ccc(Cl)c(Cl)c2)cc1)N=Nc1c(O)[nH]c2ccccc12 | -42.7% (active) | 5.06% (active) | -79.3% (active) | -66.8% (active) | -52.7% (active) | -5.94% (active) | -48.9% (active) | -86.3% (active) | -44.5% (active) | -76.5% (active)
COc1ccc2[nH]cc(-c3nnc(N)nc3-c3cn(C)c4ncc(Br)cc34)c2c1 | 93% | 52.5% | 121% | 45.8% | 27.1% | 81.4% | 83.1% | 66.5% | 106% | 105%
O=C(N=Nc1c(O)[nH]c2ccc([N+](=O)[O-])cc12)c1ccc2nc(-c3ccccc3)[nH]c2c1 | 57.9% | 48.1% | 30.7% | 59.5% | 74.6% | 53.3% | 102% | 6.74% (active) | 84.6% | 83.8%
COc1ccc(/C=N/NC(=O)Cn2nc(Cc3ccc(OC)cc3)c3onc(C)c3c2=O)cc1 | 64% | 53.9% | 50.8% | 57.8% | 2.21% (active) | 65.4% | 48.2% | 47.6% | 77% | 63.9%
